Screening data: PubChem, National Center for Advancing Translational Sciences (NCATS)
Rows were chosen to be rich in hits. Some 11% of all compounds tested hit in one or more screens of this group.
Pf growth 96h: P. falciparum growth inhibition at 96 hour, primary screen for plastid delayed-death inhibitors; P. falciparum luciferase reporter growth, 96 h; Potency, µM (highest dose often 28.7 µM), without a hit: at the highest dose activity change, negative = inhibition, hits mostly inhibitors; 320,000 tested, 6.9% active; AID 504834
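Erythrocytes infected with luciferase-expressing P. falciparum were dispensed at 2% hematocrit and 0.05% parasitemia (final), then incubated with compounds 96 hours at 37 C in 5% CO2. Luminescence after detection reagent addition reported growth.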
Pf growth 48h: P. falciparum growth inhibition at 48 hours (one generation). P. falciparum luciferase growth in erythrocytes, 48 h. Potency, µM (doses to about 28.7 µM), for inactives: top-dose activity change, negative = inhibition, actives largely listed as inhibitors. 310,000 tested, 5.9% active
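A one-generation exposure of luciferase-tagged malaria parasites in RPMI 1640/Albumax erythrocyte culture, 37 C and 5% CO2. Inhibition is inferred from decreased luminescence after adding detection reagent.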
AMA1-RON2 inh: disrupts binding of P. falciparum AMA1 to RON2; AlphaScreen AMA1-biotinylated RON2 peptide binding; Potency, µM (doses to about 58.2 µM), for the others: at the highest dose activity change, negative = inhibition, usual class: inhibitors; 360,000 tested, 0.2% active; AID 720542;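 also: 0% = vehicle wells and -100% = peptide control; nearly all actives have a fitted effect of over 45% in size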
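AMA1 (3D7) with his tag at 25 nM final met compounds first, then biotinylated RON2 peptide at 25 nM; detection used donor plus acceptor beads, 10 µg/mL apiece, read by AlphaScreen after 30 min at room temperature.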
HCV inh: HCV inhibition | Huh7.5.1 HCVcc-Cre infection, luciferase reporter, 44 h | Potency, µM (highest dose often 41.8 µM), inactives show at the top dose activity change, negative = inhibition, actives largely listed as inhibitors | 340,000 tested, 3.4% active | AID 651820
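HCVcc-Cre virus at an moi near 0.5 was added right after compound to cells cultured 4 h from seeding (1,000 cells/well). Luciferase activity was determined 44 h later, 15 min after substrate addition at RT.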
Active calls of the source: *; i = inactive; ? = inconclusive; · = no result given; [ ] = dose if it differs, or a comment. Calls follow the shape of the dose curve; as a rule, active = well fitted curve in the direction sought with a large enough effect; inconclusive = small, poorly fitted or top-dose-only effect, or another doubt; inactive = no such curve, though single readings can be large; an effect the other way counts as inactive or inconclusive. Unless noted, % is scaled to controls: 0 for no effect and ±100 for the full control effect; potency is read from the fitted curve at half-maximal effect.

SMILES | Pf growth 96h | Pf growth 48h | AMA1-RON2 inh | HCV inh
CC(C)c1cc(NCCN2CCOCC2)n2c(nc3ccccc32)c1C#N | · | · | -4.8% | 20.8%
COc1ccc2c(-c3ccccc3)cc(N3CCOCC3)nc2c1 | · | ? | 60.6% | 12.6µM*
CCCS(=O)(=O)N1CCc2cc(OC)c(OC)cc2C1 | -10.8% | · | -6.6% | 3.8%
CCOc1ccc(CN(C)C(=O)CN2C(=O)NC(c3ccccc3)(c3ccccc3)C2=O)cc1 | ? | 13.1µM* | -2.6% | ?
Cc1ccc(CNC(=O)CCCn2nc(C)c3c(C)n(-c4ccccc4)nc3c2=O)cc1 | 66.3% | 0.3% | 15.9% | ?
COc1ccccc1CCC(=O)N(Cc1ccccc1)c1c(N)n(Cc2ccccc2)c(=O)[nH]c1=O | 8.28µM* | ? | -12.6% | 1.12µM*
COCCSc1nc2sc3c(c2c(=O)n1-c1ccccc1)CCN(C)C3 | ? | · | 16.3% | ?
Cc1ccccc1S(=O)(=O)NC(=O)C1(C)CCN1C(=O)COc1ccc(Cl)cc1 (stereo not drawn) | · | · | -0.2% | ·
CN(C)S(=O)(=O)c1ccc(C(=O)Nc2ccc(F)cc2F)cc1 | 15.4% | 11.9% | 1.3% | -0.3%
N#CCCN(C(=O)CN1CCN(S(=O)(=O)c2ccc3c(c2)OCCO3)CC1)c1ccc(F)cc1 | ? | ? | -8.4%[11.6 µM] | ?
CCCCC1=CC2=C(c3ccco3)C(=O)C(C)(OC(=O)c3ccc(OC)cc3)C(=O)C2=CN1CCCN(CC)CC (stereo not drawn) | 14.7µM* | ? | -7.9% | 2.5%
O=C(Nc1cccc(S(=O)(=O)N2CCOCC2)c1)c1ccc2c(=O)n3c(nc2c1)CCCCC3 | ? | -28.2% | -11.1% | 7.08µM*
COCCCN(C(=O)CCSc1ccc(F)cc1)c1c(N)n(Cc2ccccc2)c(=O)[nH]c1=O | ? | 11.7µM* | 2.4% | -16.4%
COc1ccccc1CN1CC(C(=O)N(CCO)Cc2cccs2)CCC1=O (stereo not drawn) | -18.7% | 3.9% | -4.1% | 1.0%
COc1ccc(/C=C/C(=O)N(C)c2ccccc2C(=O)O)cc1 | 14.0% | 3.7% | 10.9% | -8.2%
C/C(=N/Nc1ccnc2cc(Cl)ccc12)c1ccc(O)cc1 | 0.294µM* | 0.329µM* | 0.0% | ?
COc1ccc(CNC(=O)COC(=O)/C=C/c2cccc(Br)c2)cc1OC | -26.1% | i | 12.9% | 13.5%
Nc1cc2c3c(cccc3c1)C(=O)N(CCN1CCCC1)C2=O | 5.86µM* | 11.7µM* | -8.1% | 10µM*
O=C1C=C(c2cccc(Cl)c2O)C[C@@H](c2ccc3c(c2)OCO3)C1 | ? | 11.7µM* | -24.3% | 22.5%
COc1cccc(C(=O)c2c(C)c(CCC#N)n3ccccc23)c1OC | 4.6% | -17.5% | 4.1% | 13.8%
O=C(CSCc1ccccc1)Nc1cc([N+](=O)[O-])ccc1F | 5.22µM* | -16.2% | 3.3% | -1.9%
COc1ccc(C2=NN(C(=O)/C=C/c3ccccc3)C(c3ccccc3)C2)c(OC(C)=O)c1 (stereo not drawn) | ? | 13.1µM* | -19.1% | ?
Cc1ccc(S(=O)(=O)N2[C@H](CC(=O)c3cccc4ccccc34)OC[C@@H]2C)cc1 | · | · | -5.4% | ·
CCSc1nc(N2CCOCC2)c2c(c1C#N)CC(C)(C)N(C)C2 | 5.22µM* | · | 0.6% | -4.5%
Cc1nc2ccccc2c(=O)n1NC(=O)C1CC1 | 28.9% | 18.2% | 2.4% | 10.8%
SMILES | Pf growth 96h | Pf growth 48h | AMA1-RON2 inh | HCV inh
COCCCNC(=O)CCn1c(=O)c2ccccc2n(CC(=O)Nc2c(C)cccc2C)c1=O | 9.28µM* | 8.2% | 5.4% | -22.4%
CC(=O)c1ccc(NC(=O)C(C)n2nc(-c3ccccc3)c3cc(Cl)ccc32)cc1 (stereo not drawn) | 1.17µM* | ? | 0.0% | ?
Cn1c(Oc2ccc(Cl)cc2)c(C=O)c2ccccc21 | 9.28µM* | ? | 36.6% | ?
COc1ccc([N+](=O)[O-])cc1NC(=O)c1ccc(N(Cc2ccccc2Cl)S(C)(=O)=O)cc1 | ? | 34.3% | -4.9% | ?
Cc1ccccc1NC(=O)c1nnn(-c2ccc3c(c2)OCCO3)c1N | ? | 84.9% | 3.9% | 10µM*
CC(C)CCNC(=O)CCS(=O)(=O)c1cccc2nonc12 | 11.7µM* | 3.8% | 42.4% | 4.4%
O=C1NC(=S)N/C1=C\c1ccc(Oc2ccc(C(F)(F)F)cc2[N+](=O)[O-])c(Cl)c1 | 10.7% | 7.2% | 3.8% | 12.6%
Cc1cc(NCCCN(C)C)n2c(nc3ccccc32)c1C#N | 12.0% | 5.5%[0.00184 µM] | 9.0% | ?
Cc1cc(O)c2c(c1O)C(=O)[C@]13C(=C2O)C(=O)[C@@H]2[C@@H](O)[C@H]1[C@@H]1[C@H](O)[C@H]3C(=O)C3=C(O)c4c(O)cc(C)c(O)c4C(=O)[C@]312 | · | · | -41.7% | 5.01µM*
CCC(C)(C)NC(=O)C(c1cccn1C)N(C(=O)Cn1nnc2ccccc21)c1ccc(OC)cc1 (stereo not drawn) | -4.3% | 11.7µM* | -0.4% | -4.1%
COc1ccc(C2=NN(C(=O)c3ccccc3)C(c3ccc(OC)c(OC)c3)C2)c(O)c1 (stereo not drawn) | 10.4µM* | 10.4µM* | -4.4% | -26.8%
COc1c(F)c(F)c(C(=O)O)c(Nc2ccc(C)cc2C)c1F | -16.1% | 36.3% | -12.9% | 13.2%
CCN(c1ccc(NC(=O)COC(=O)CCc2cc(OC)c(OC)c(OC)c2)cc1)C(C)C | 11.6% | -10.5% | -20.9% | 5.7%
